ROMK primary – modulators of human ROMK potassium channel | P48048 | Tet-inducible ROMK, thallium flux fluorescence; actives lie on both sides | B-score at 10 µM | actives 2% (n = 130,000);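 active means signal ratio slope over the read window, or its plate-corrected B-score, at least 3 SD from the plate mean, either direction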;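 further: B-score of the F/F0 ratio slope over 7 to 12 s after thallium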
Target sequence (P48048 whole entry, looked up): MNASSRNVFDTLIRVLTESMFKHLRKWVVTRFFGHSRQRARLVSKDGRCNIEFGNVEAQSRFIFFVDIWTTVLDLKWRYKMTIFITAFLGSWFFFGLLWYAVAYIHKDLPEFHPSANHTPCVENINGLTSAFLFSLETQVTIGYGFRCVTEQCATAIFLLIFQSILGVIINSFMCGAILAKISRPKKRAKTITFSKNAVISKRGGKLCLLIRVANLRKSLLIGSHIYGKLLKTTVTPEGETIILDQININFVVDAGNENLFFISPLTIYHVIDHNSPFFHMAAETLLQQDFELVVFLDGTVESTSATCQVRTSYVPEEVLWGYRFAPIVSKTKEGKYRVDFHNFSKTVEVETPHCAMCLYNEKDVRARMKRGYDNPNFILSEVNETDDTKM
HCT116 bCat-KO – beta-catenin-lacking colon tumor cell growth suppression | HCT116 beta-catenin knockout viability, CellTiter-Glo, 60 h; hits give low values | viability, % at 10 µM | actives 1.5% (n = 140,000);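 active means viability at or under a set limit, the compound median less 4 SD, cut at about 6% in these data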;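 further: 0% = Hyamine 1622 control at 20 µM and 100% = untreated cell control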
Insulin prom inh – TRM-6 insulin promoter activity inhibition; TRM-6 cells (human fetal islet line), insulin promoter-eGFP reporter, imaging; reporter expression induced with tamoxifen; AID 1273; actives 0.9% (n = 130,000); inhibition, % at 2 µM;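 active means inhibition above the mean plus 3 SD, with well images judged a real hit on visual review, cut at about 60% in these data, passing the limit was not always enough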
HCT116 PTEN-null – suppresses growth of cells with PTEN deletion; HCT116 PTEN-null viability, CellTiter-Glo, 60 h; hits give low values; viability, % at 10 µM; actives 1.2% (n = 140,000); AID 827;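 active means viability at or below a set limit, 4 SD under the median of all tested compounds, cut at about 3.7% in these data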;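 further: PTEN knockout HCT116 line with beta catenin targeted HCT116 as companion control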
Lmaj promast – inhibitors of Leishmania major promastigote growth. Leishmania major promastigotes, resazurin fluorescence viability. inhibition, % at 10 µM. actives 9% (n = 200,000); in the data active means inhibition above about 50%;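 further: promastigotes grown with compound for 44 hours at 28 °C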
p97 ATPase inh – blocks human p97 ATPase activity; P55072; recombinant p97 ATPase, Kinase-Glo ATP luminescence, 3 h; inhibition, % at 8 µM; actives 0.42% (n = 220,000); in the data active means inhibition above about 15%;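 further: 0% = DMSO vehicle and 100% = wells lacking enzyme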
* marks the source's active call; other numbers are inactive results; . = not tested or not shown. Compounds with a hit are over-represented: about 10% of the library has one in this group of screens.

SMILES | ROMK primary | HCT116 bCat-KO | Insulin prom inh | HCT116 PTEN-null | Lmaj promast | p97 ATPase inh
CC(=O)c1sc(-c2ccccc2)cc1NS(=O)(=O)c1ccc(C)cc1 | 2.7* | . | . | . | . | -3
CN1c2ccccc2Oc2nnc(Cl)cc21 | -0.15 | . | . | . | 15 | 3
CC(=O)Nc1nc(-c2cc([N+](=O)[O-])cs2)cs1 | -0.03 | . | . | . | 75* | 5
CCN(CC)S(=O)(=O)c1ccc(Cl)c(C(=O)NCc2ccccc2Cl)c1 | . | 59 | -53 | 60 | 99* | 3
Cc1cc(NCCCN(C)C)n2nc(-c3cccs3)cc2n1 | -0.97 | 82 | -6 | 83 | 77* | 3
Cc1oc(-c2cccs2)nc1CN1CCC(CO)(CCOc2ccccc2)CC1 | -1.6 | . | . | . | 73* | -4
C=CC#CC1(O)CC(C)N(C)CC1C (stereo unspecified) | 0.15 | . | -14 | . | -1 | 2
CSc1ncccc1C(=O)OCC(=O)NCc1ccc2c(c1)OCO2 | -0.15 | . | 47 | . | -9 | 5
COc1cc2c(cc1C=O)OC(C)C2 (stereo unspecified) | 0.85 | . | 21 | . | -2 | -1
O=C(C(Cc1ccccc1)NS(=O)(=O)c1cccc2cccnc12)N1CCc2ccccc21 (stereo unspecified) | . | 69 | . | 73 | 94* | 4
CCN1CCN(c2cc(C)c3cc(NC(=S)N4CCN(c5ccccc5F)CC4)ccc3n2)CC1 | 0.29 | . | . | . | 99* | -2
CC1(C)CC(=O)C2=C(C1)OC1=C(C(=O)CC(C)(C)C1)C2c1ccc(O)cc1O | -8* | 2.1* | 43 | 1.8* | 76* | 3
O=C1S/C(=C/c2ccccc2F)C(=O)N1CCN=C1NS(=O)(=O)c2ccccc21 | -2.1 | 99 | -19 | 101 | 22 | -1
C/C(=N/NS(=O)(=O)c1ccc(Cl)cc1)c1cccc(NC(=O)c2ccc(Cl)cc2Cl)c1 | . | 94 | 0 | 92 | 97* | -1
CSCC[C@H](NC(=O)CCNC(C)=O)c1nc2ccccc2[nH]1 | . | 95 | 54 | 101 | -2 | -4
Cc1ccc(OCCOc2ccc(Cl)cc2Cl)c([N+](=O)[O-])n1 | . | 66 | -67 | 64 | 37 | 3
CN(C)CCN(Cc1ccc(Cl)cc1)c1ccccn1 | . | 78 | 0 | 76 | 99* | 5
COc1ccccc1C(=O)OCCN1CCOCC1 | 1.3 | 94 | -3 | 96 | -3 | -3
COc1cc(NC(=O)c2cccs2)c(C(=O)OCC(=O)c2cc(C)n(-c3ccccc3)c2C)cc1OC | 0.35 | 92 | 33 | 86 | 19 | 1
COc1ccc(OC)c(-c2cc(C(=O)Nc3c(C)nn(Cc4ccccc4Cl)c3C)no2)c1 | -1.7 | 81 | -40 | 74 | 52* | 1
Cc1cc(C)c2cc(CN(Cc3nnnn3C3CCCCC3)CC3CCCO3)c(=O)[nH]c2c1 (stereo unspecified) | -2.7 | 76 | . | 78 | 99* | 0
O=C(c1ccc(Cl)c([N+](=O)[O-])c1)N(c1ccccn1)c1ccccn1 | 0.21 | 69 | -24 | 67 | 70* | -1
Cc1ccnn1CC(=O)N/N=C/c1ccc([N+](=O)[O-])s1 | . | . | . | . | . | 7
CC1CCCN(CCCCOc2cccc(Br)c2)C1 (stereo unspecified) | . | 71 | 20 | 86 | 99* | 6
CC(=O)c1sc(N/N=C2\CC3CCC2(C)C3(C)C)nc1C (stereo unspecified) | -0.39 | . | 29 | . | 83* | 0
SMILES | ROMK primary | HCT116 bCat-KO | Insulin prom inh | HCT116 PTEN-null | Lmaj promast | p97 ATPase inh
CCc1ccc(C(=O)COC(=O)[C@@H](NC(N)=O)[C@@H](C)CC)cc1 | . | . | 18 | . | -2 | 0
CCN1CCN(Cc2ccc(NC(=O)Nc3ccc(SC)cc3)cc2)CC1 | -1.4 | 75 | -52 | 84 | 4 | 3
N#Cc1ccc(N/N=C/c2cn(-c3ccccc3)nc2-c2ccccc2)c([N+](=O)[O-])c1 | 0.45 | 1.8* | -17 | 1.0* | -7 | -2
Fc1ccc(Cn2nnc(-c3ccc(CN4CCOCC4)cc3)n2)cc1 | . | 90 | -25 | 90 | 95* | 1
CC(=O)Oc1ccc(C(=O)[C@H]2[C@H]3C(=O)N(c4ccc(C)cc4C)C(=O)[C@H]3[C@@H]3C=CC=NN32)cc1 | . | . | . | . | . | 4
CCCCNCc1cc(Cl)c(OCCC)c(OCC)c1 | -1.7 | 89 | . | 83 | 90* | 3
O=C(NCCCN1CCOCC1)c1ccc(Sc2ccc(Br)cc2)c([N+](=O)[O-])c1 | 1.5 | 97 | -59 | 92 | 92* | 9
CCOC(=O)c1c(NC(=O)C2COc3ccccc3O2)sc2c1CCN(Cc1ccccc1)C2 (stereo unspecified) | . | 38 | . | 52 | 58* | -5
Cc1ccc(OCCCN2CCCC2)c(C)c1 | -0.085 | 90 | -65 | 89 | 97* | -2
CCCc1nnc(SCC(=O)N2CCCC(C)C2)n1CCOC (stereo unspecified) | -0.014 | . | 31 | . | -5 | -4
Cc1ccc(NC(=O)Nc2ccccc2C#N)c(Cl)c1 | . | 96 | 11 | 86 | 66* | 2
COCCN(C(=S)Nc1ccc(C)cc1)C(C)c1cccnc1 (stereo unspecified) | 0.51 | . | . | . | 80* | 3
O=C(Nc1cccc2ccccc12)N1CC=C(c2ccccc2)CC1 | 0.93 | 115 | . | 93 | -6 | -1
Cc1cc(C)c2c(N)c(C(=O)c3ccccc3)sc2n1 | 0.29 | . | . | . | . | 1
CCOC(=O)NC(NC(=S)Nc1ccc(OCC)cc1)C(Cl)(Cl)Cl (stereo unspecified) | . | 92 | -23 | 98 | -4 | 6
CCc1c(C)c(C#N)c2nc3ccccc3n2c1N1CCN(c2cc(C)ccn2)CC1 | . | 86 | 3 | 82 | -2 | 4
C=CCN1C(=O)S/C(=C/c2ccc(Sc3nc4ccccc4[nH]3)o2)C1=O | -0.46 | 27 | 22 | 35 | 41 | 4
CNS(=O)(=O)c1cnccc1N1CCN(c2cccc(C(F)(F)F)c2)CC1 | . | 59 | -53 | 60 | 99* | 4
Cn1c2c(c(=O)n(C)c1=O)C(C(F)(F)F)(C(F)(F)F)N=C(c1ccccc1Cl)N2 | -0.47 | 84 | 22 | 93 | 2 | 2
O=C(Nc1cc(C(F)(F)F)ccc1Cl)C(NCc1ccccc1)c1ccccc1 (stereo unspecified) | . | 71 | -8 | 72 | 92* | -6
Cc1cc(N2CCN(C)CC2)nc2ccc(NC(=S)NCc3cccs3)cc12 | -0.011 | . | . | . | 99* | 0
CCOC(=O)Cn1c(=O)oc2cc(S(=O)(=O)N(C)c3cccc(C)c3)ccc21 | -0.9 | . | . | . | . | 2
CCOC(=O)N1CCN(S(=O)(=O)c2ccc3c(c2)CCN3C(=O)CC)CC1 | 1.9 | 80 | -14 | 91 | -2 | 3
OCCN1CCN(c2ncnc3c2sc2nc(N4CCOCC4)c4c(c23)CCC4)CC1 | . | 66 | . | 65 | 29 | -8
Cn1cnnc1SCC(=O)Nc1cccc(S(=O)(=O)N2CCOCC2)c1 | 0.92 | . | . | . | 3 | 4
Cc1cc(C)n(-c2ccc(C(=O)Nc3ccc(C)c(S(=O)(=O)N(C)C)c3)cc2)n1 | . | 71 | 0 | 58 | 53* | -1
CCCOc1ncnc2c1[nH]c1ccc(OC)cc12 | -0.81 | . | . | . | . | 9
CN1CCN(c2ccc(Cl)cc2NS(=O)(=O)c2ccccc2Cl)CC1 | . | 63 | -64 | 55 | 100* | -2
Cc1cccn2c(=O)c(C=O)c(N3CCN(c4ccc(F)cc4)CC3)nc12 | -0.72 | . | . | . | -3 | -2

From PubChem BioAssay
